Our source for the PBM binding z-score values is the supplement of paper PMC6555819.

The assay has as its system VDR:RXRa (NR concentration 270 nM, RXRa partner concentration 90 nM). Put plainly: PBM binding z-score (relative to random genomic background probes); higher = stronger binding; sequences stand for … in GC…GCGATTGACAGCGTAGAATGAAGG
Here is the method:
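Protein-binding microarray (Agilent 4x180K custom design, double-stranded 60-nt probes: 5' GC cap, 34-nt variable region, 24-nt constant primer region; full probe sequence given). Purified or IVT nuclear receptor:RXRα heterodimers (3:1 NR:RXRα, mostly 270:90 nM) or homodimers were incubated for 1 h in PBS with 2% milk and no ligand, then detected with Alexa488 antibodies. Fluorescence from o1-orientation probes (~5 replicates averaged) was converted to z-scores against 500 random hg19 background probes. Variable regions are seed direct-repeat (DR0–DR5) sites, all their single-nucleotide variants and half-site ablations.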
Sequence TTACCAAGGTAAAAGGTCGTTGATGCACGCCTTG came in with a PBM binding z-score of 2.6.

Turning to CGTCAAAGTTCAAGGCAACGTAACAGAAAGCAGC, the PBM binding z-score came to 3.3.

In turn, CGAACTAGGTCACAGGACAGTGAAAGGCGACGTA showed a PBM binding z-score of 1.61. As for CCGAGTAGGTTACGAGGTGGCATTCAGTGCGAAT, the PBM binding z-score amounted to 0.516. ATCTCTAGGTAAAGTTCATTGAAAGATCGATAGA: the PBM binding z-score was found to be 3.08.

On to CAAACTAGGTCACAGGGGTCAAAGTCCGTGCGTA, for which the PBM binding z-score was 8.24. CAAACTAGGTCACAGAGGTCAAACTCCGTGCGTA showed a PBM binding z-score of 8.03. In the case of CCTTACGGGTCAAGGTTATACCACGGGTGGTACG, the PBM binding z-score turned out to be 3.65. The value for TAGCCTCGGTCATTGGGCCAGTATAGTACGCATC was -0.539; that for TTACCAAGGTGAAAGGTCGTTGAAGCACGCCTTG was 3.42; that for TGAATGAGGTGAAAGATCAGGGAACGTGGCGTCG was 0.449. As for CGTCCAAGGTCAATGCTAGGTCACTGAAAGCATT, the figure is 5.55; as for CCTACTGGGCCATTAAGAGGTCATTGATCATATG, 3.95; as for TATACAGGGTCTAAGGCCAGAGTACGAATGTCGA, 0.486.

Consider CGAACTAGGTCACCAGGCCAGTGAAGAGGTTGGA, for which the PBM binding z-score was found to be 1.71. TTACCGAGGTGAAAGGTCGTTGATGCACGCCTTG came in with a PBM binding z-score of 3.72.

In turn, CTATGTAGGTTAAGGTGGTCATTCAGTTTGAAAG came in with a PBM binding z-score of 2.29. Turning to CAAACTAGGTCACCAGGACAGTGAAGAGGTTGGA, the PBM binding z-score was found to be 2.3. CGAACTAGGTCAACGACAGTGAATCTCCGCACGC gave a PBM binding z-score of 1.27. As for ATACGTAGGTTATCGGGTCATTCAGTTTGCGCAT, the figure is 5.06; as for TATACAGGGTCAAAGGGCAGAGTACGAATGTCGA, 5.43. In the case of TCATATAGGTTAAGGTGAAAGTCGAACGATATGA, the PBM binding z-score was determined as 0.985.

For the sequence CGAAATAGGTCACCAGGACAGTGAAGAGGTTGGA, the PBM binding z-score was determined as 2.91. In turn, GCTAGTAGGTCAGTAAAAGGTCACACACCGGTCG came in with a PBM binding z-score of 4.99. In the case of CCTCGGAGGACACCAGGAGGTCAGAGCTGCCAGA, the PBM binding z-score turned out to be 1.99. As to CAACCTAGGTCACCGGAAGGTCAAAGTCCGCATG, the PBM binding z-score came to 6.51. The value for GATACAGGGTCAGCTAGAGGTCAGAGTATGGAAA was 6.14. On to ATCGAAAGGTCGAAGGTGACTATACCCACCCGAA, for which the PBM binding z-score is 2.9. TTACCAAAGTGAAAGGTCGTTGATGCACGCCTTG: the PBM binding z-score came to 1.86.

In the case of CGTCCAAGGTCAAGGTGAGTGAAAGAGACTCGAA, the PBM binding z-score worked out at 4.01. In the case of AGTAGCAGGCCAAGGGTCACTCAAGATTAGTCCG, the PBM binding z-score worked out at 2.94. Take GCTGCTAGGTCAACTGAAGGTCAGCTAAAGCTCG: the PBM binding z-score was 4.15. ATATGTAGGTTAGCTGGGGTCATTCCGACTAGGC registered a PBM binding z-score of 6.1. On to CCTACTGGGCCAAGGTCATTGCTCAGTCAAAGCA, for which the PBM binding z-score is 3.19. Sequence TAGCCTAGGTCATTGTGCCAGTATAGTACGCATC returned a PBM binding z-score of 2.33. For AGAATGGGGTTATTAAGATCAGGGAATTGCGGTC, the PBM binding z-score came to 4.05. CGAACTAGGTCAAAGGACAGTGTAAGGCGACGTA registered a PBM binding z-score of 1.58. For the sequence CTATGTAGGTTAAGGGGGTCAATCAGTTTGAAAG, the PBM binding z-score amounted to 7.09. As for ATCGAATGGTCGAAGGTGAGTATACCCACCCGAA, the figure is -0.0843. ATATGTAGGTTAGGGTCATTCATAAAGTAGGGAA showed a PBM binding z-score of 4.67.
